# High-throughput results from PubChem.
# Only some compounds are listed: those with a hit (about 2.4% of all), similar ones and a draw of the others.
# D2 antagonist – antagonizes the human D2 dopamine receptor; 340,000 compounds, 2% hits; P14416; AID 485344; HEK293 TREx D2 cells, calcium flux, dopamine EC80; inhibition, % at 10 µM; in the data active = inhibition above about 30%; inactive = below that, where a call was filed; also: 0% is about no effect
# Target sequence (P14416 whole entry, looked up): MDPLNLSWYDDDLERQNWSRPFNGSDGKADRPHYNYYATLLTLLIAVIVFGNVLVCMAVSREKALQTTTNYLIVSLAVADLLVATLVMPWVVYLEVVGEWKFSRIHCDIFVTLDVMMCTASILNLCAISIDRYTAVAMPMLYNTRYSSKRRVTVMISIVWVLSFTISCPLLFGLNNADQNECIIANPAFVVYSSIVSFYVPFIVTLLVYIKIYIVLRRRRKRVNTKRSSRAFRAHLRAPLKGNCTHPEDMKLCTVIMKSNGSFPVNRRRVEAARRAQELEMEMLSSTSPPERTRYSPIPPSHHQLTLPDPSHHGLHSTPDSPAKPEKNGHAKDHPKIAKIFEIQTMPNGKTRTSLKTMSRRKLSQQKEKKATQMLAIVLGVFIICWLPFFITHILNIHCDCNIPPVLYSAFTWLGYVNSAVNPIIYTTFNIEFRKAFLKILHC
#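 Tetracycline-induced HEK293 TREx cells expressing D2 receptor forced-coupled to calcium signalling, loaded with no-wash calcium dye. Compounds added and calcium flux read 180 s, then dopamine added at EC80 and read a further 180 s.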
# D2 ag-1 – agonists of human D2 dopamine receptor (beta-arrestin); activation, % (concentration not given with the values); P14416; AID 624465; DiscoveRx PathHunter D2 beta-arrestin, luminescence, 90 min; 100% = 57 uM dopamine signal; 360,000 compounds, 0.084% hits; in the data active = activation above about 40%; inconclusive = between about 15% and that limit
#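 DiscoveRx PathHunter D2 beta-arrestin cells (2,100/well) attached overnight, then compound-stimulated 90 min at 37 C in HBSS/10 mM HEPES/0.1% Tween-20 buffer; beta-galactosidase complementation read by luminescence after 1 h at ambient temperature. Dopamine 57 uM final (EC100) as control.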
# D2 PAM-1 – positive allosteric modulators of human D2 dopamine receptor. P14416. DiscoveRx D2 beta-arrestin cells, luminescence, 90 min; 100% = 57 uM dopamine signal. potentiation, % (test concentration not listed). 360,000 compounds, 0.23% hits. AID 624464; in the data active = potentiation above about 50%; inconclusive = mostly about 30% to 49%
#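 PathHunter beta-arrestin assay in DiscoveRx D2 cells. Compounds were added with an EC20 of dopamine (50 nM final) for 90 min at 37 deg C. Luminescence was read 1 h after detection reagent, with 57 uM dopamine as the EC100 control.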
# D2 ag-2 – agonists of human D2 dopamine receptor | AID 485358 | 340,000 compounds, 0.53% hits | activation, % at 2 µM | HEK293 T-REx D2 cells, calcium flux agonist mode | P14416;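 active = activation over 3 SD above normal in the single-dose calcium agonist read, cut at about 30% in these data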; also: 0% is about no effect
#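 HEK293 Trex D2 cells, tetracycline-induced, o/n 30 C 5% CO2; no-wash Ca dye, RT 30–90 min; 10-cycle baseline, 23 nl cpd added, kinetic Ca read 180 s; agonist hits = positive Ca response.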
# D2 PAM-2 – positive allosteric modulators of human D2 dopamine receptor; P14416; HEK293 T-REx D2, calcium flux, EC20 dopamine potentiation; potentiation, % at 10 µM; 340,000 compounds, 0.34% hits; AID 485347;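 active = potentiation over 3 SD above the plate norm, cut at about 30% in these data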; also: 0% is about no effect
#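 Primary screen. Calcium kinetics in induced HEK293 T-REx D2 cells: compound pre-addition 180 s, EC20 dopamine, 180 s more.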
# * hit, by the source's call; ? = inconclusive; · = no result shown.
SMILES,D2 antagonist,D2 ag-1,D2 PAM-1,D2 ag-2,D2 PAM-2
COc1cccc(-c2csc(N3CCN(C(=S)Nc4ccccc4)CC3)n2)c1,2.0,1.2,-12.7,0.2,-11.8
COc1ccccc1CN1CCC(CNS(=O)(=O)c2cc(-c3onc(C)c3C)ccc2OC)CC1,33.4*,-2.9,-30.5,-0.6,10.0
Cc1oc2c(C)c(O)ccc2c(=O)c1-c1ccc2ccccc2n1,43.9*,-2.7,-14.8,-0.3,-4.3
CC(C)C[C@H]1CN=C(Nc2ccccc2)N1CCc1cccc(F)c1,·,-1.9,-31.2,·,·
Cc1ccc(NC(=O)/C=C/c2ccccc2)c(Br)c1,·,·,·,-4.3,4.2
COc1ccc(OCC(=O)Nc2ccc3c(c2)nc(CCN2CCN(c4ccccn4)CC2)n3C)cc1,·,6.8,-17.8,·,·
Nc1ccccc1C(=O)NCc1ccc(Cl)cc1,30.4*,1.6,7.5,27.0,1.1
COc1cccc(N2CCN(c3ccc4nnc(CCC(=O)N5CCC(C)CC5)n4n3)CC2)c1,-9.2,-1.5,12.9,0.6,-0.7
O=C1NC(=Nc2ccc(Cl)cc2)/C(=C/c2ccco2)S1,59.2*,-1.0,-25.4,-0.1,-21.7
CCc1nn(CC(=O)NCCN(CC(C)C)CC(C)C)c(=O)c2cc3sc(C)cc3n12,·,·,·,0.1,-4.9
O=C(CSC1=NCCN1)Nc1cccc([N+](=O)[O-])c1,49.1*,-3.9,-22.1,-0.4,-21.5
COc1ccc(NC(=O)/C(Cl)=C(/Cl)S(=O)Cc2ccccc2)cn1 (stereo not given),32.0*,-7.3,-56.8,2.3,4.3
CC1CCN(c2ccc(C(F)(F)F)cc2N)CC1,7.6,-0.8,-8.1,-0.4,0.0
Cc1[nH]c2ccc(C(=O)NCCCN3CCCCCC3)cc2c1C,61.7*,1.6,-38.5,0.6,-13.3
O=C(OCc1nnc(-c2ccccc2)o1)c1cc(S(=O)(=O)N2CCOCC2)c(Cl)cc1Cl,37.5*,-0.9,2.7,0.3,-3.1
COc1ccc(CC(=O)Nc2ccc3nc(SC)sc3c2)cc1OC,20.8,3.8,0.8,33.3*,-21.7
Cc1ccc(NC(=O)c2ccc(CSc3nccc(C)n3)cc2)cc1,31.1*,1.3,-29.7,-0.5,-21.3
CCOC(=O)c1c(CSc2ccccc2)n(C)c2cc(Br)c(O)c(CN(C)C)c12,-5.8,0.7,-4.4,-0.7,-3.0
CN(C(=O)c1cccc(NC(=O)Cc2ccc(NC(=O)C3CCN(C(=O)CCc4ccccc4)CC3)cc2)c1)C1CCCCC1,·,1.7,·,·,·
Cc1ccc(-c2c(C(=O)N3CCN(c4ccc(F)cc4)CC3)oc(=O)c3ccccc23)cc1,·,·,·,0.4,-6.4
Cc1cccc(-n2c(=O)c3c(c4cc(C)ccc4n3C)n(Cc3ccccc3F)c2=O)c1,·,·,·,-0.4,8.1
CC(=O)c1ccc(S(=O)(=O)NCCC(=O)OCC(=O)NCCc2ccccc2)cc1,-7.0,-3.2,-4.1,0.0,-7.1
Cc1ccc(-n2c(CNc3ccc(F)cc3)nnc2SCC(=O)NCc2ccco2)cc1,33.9*,-3.7,-10.1,0.4,17.5
O=C(O)c1cccc(-n2c(-c3cnccn3)n[nH]c2=S)c1,30.3*,0.6,-6.5,1.9,-14.8
Cc1ccc(CSC2=Nc3ccccc3C3=NC(CCC(=O)N4CCN(c5ccccc5)CC4)C(=O)N23)cc1 (stereo not given),·,·,·,3.8,·
SMILES,D2 antagonist,D2 ag-1,D2 PAM-1,D2 ag-2,D2 PAM-2
O=C(C1CCN(Cc2cccs2)CC1)N1CCN(Cc2ccc3c(c2)OCO3)CC1,-3.4,-1.4,-16.4,0.6,·
N#CCSc1ncccc1-c1nc2ccccc2[nH]1,14.0,-1.4,-4.0,0.8,36.7*
CCSc1nnc(-c2sc3nnc(-c4ccccc4)c(-c4ccccc4)c3c2N)o1,-26.8,-3.9,-14.1,39.3*,-2.0
COc1cccc(-n2c(-c3ccco3)nc3nc4ccccc4nc32)c1,4.4,-2.7,-2.2,0.3,-12.7
CCN(CC)c1ccc(/C=C2\C(=O)c3ccc(C(=O)O)cc3C2=O)cc1,54.4*,-3.5,-3.6,109.9*,-0.5
COc1ccc(Cn2c(=O)[nH]c3cc(C(=O)NC4CCN(Cc5ccccc5)CC4)ccc32)cc1,75.5*,2.4,-23.5,-0.3,-24.1
CCc1ccc(NC(=S)NC2CCN(Cc3ccccc3)CC2)cc1,98.2*,-3.0,-28.3,3.7,-24.9
Clc1ccccc1OCCN1CCCCC1,44.3*,-4.1,-37.5,0.5,-33.3
O=C(C#Cc1ccccc1)Nc1ccc(F)cc1,46.7*,0.3,-24.2,-0.3,-19.0
Cc1ccccc1NC(=S)NC1CC2CCC(C1)N2Cc1ccco1 (stereo not given),39.1*,-2.2,-20.9,0.2,-17.8
O=C(NCCCN1CCCCC1)c1ccc2c(c1)ncn2C1CCCC1,30.1*,-4.1,-24.5,0.5,-4.3
COc1ccc(-c2cc(C(F)(F)F)c(C#N)c(SCC(=O)Nc3ccc(F)cc3)n2)cc1,·,·,·,2.8,4.7
COc1ccc(N(Cc2cccs2)C(=O)c2ccccc2C)cc1,·,·,·,-0.5,-11.4
COc1ccc(NC(=O)c2ccc(NC(=O)CN3CCN(c4ccccc4O)CC3)cc2)cc1,·,1.9,-11.7,·,·
Cc1ccc(N(Cc2cc3ccccc3[nH]c2=O)C(=O)c2cccc(Cl)c2)cc1,·,·,·,·,-5.6
CCCCn1c(=O)c2oc3ccccc3c2n(Cc2ccc(C)cc2)c1=O,·,·,·,0.3,-8.5
Cc1ccc(Cl)cc1N1CCN(C(=O)c2cc(S(=O)(=O)N3CCCC3)cn2C)CC1,·,·,·,2.0,-15.1
COc1cc(C(=O)O/N=C2\C=CC(=O)C=C2C)cc(OC)c1OC,49.8*,1.0,-0.2,0.9,6.2
COc1ccc(C(C(=O)NCC2CCCO2)N(C(=O)CNC(=O)c2ccco2)c2cc(C)cc(C)c2)cc1OC (stereo not given),-21.3,0.2,-6.4,0.1,34.1*
COc1ccc(C)cc1NC(=O)CN1CCN(S(=O)(=O)c2ccc(Br)cc2)CC1,33.5*,0.1,4.0,0.3,1.7
Nc1nc(Nc2ccccc2)sc1C(=O)c1ccccc1,-7.7,0.0,-6.8,11.7,4.6
S=C(NCc1ccc2c(c1)OCO2)NC1CCN(Cc2ccccc2)CC1,103.0*,-1.8,-10.0,2.5,-45.5
CC1CCN(CCCCOc2cccc(Br)c2)CC1,91.8*,-3.7,-47.1,-0.4,-29.0
CN(CC(=O)Nc1ccc(S(=O)(=O)N2CCCC2)cc1)CC(=O)Nc1ccc(F)c(F)c1F,12.1,0.8,0.0,1.8,5.6
Cc1ccc(S(=O)(=O)N(CC(=O)NCc2ccco2)C2CCCCC2)cc1,15.1,-1.2,1.7,0.4,9.5
CC(C)COc1ccc(-c2nnc(-c3ccco3)o2)cc1,27.7,-0.8,-10.6,-0.7,30.0*
CCCn1c(SCC(=O)NCCc2ccccc2)nnc1-c1cccnc1,·,-0.7,-19.6,·,·
COc1ccc(C(=O)NCC2OCCc3ccccc32)cc1 (stereo not given),-28.9,-0.8,-12.6,0.9,5.5
COc1ccc(C)cc1S(=O)(=O)N(C)CC(=O)NCc1ccncc1,32.8*,-0.5,-2.0,0.2,7.7
